Assay outcomes as filed in PubChem BioAssay.
PNC inhibitor = inhibitors of perinucleolar compartment assembly; PC3M PTB-GFP, PNC prevalence imaging, 16 h; hits give low values; activity change (PNC), negative = inhibition, % at 10 µM; 140,000 compounds, 3.1% hits;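 active means readout at or below -70, meaning at least 70% loss of cells showing the perinucleolar compartment, a nuclear body marking cancer cells; inconclusive means readout between -30 and a set limit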
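Compounds are pinned in duplicate onto adhered PC3M cells stably expressing GFP-tagged PTB and incubated 16 h at 37 C. Cells are then fixed, nuclei stained with Hoechst, and PNC-positive cells counted.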
ALDH1A1 block = inhibitors of human aldehyde dehydrogenase 1A1; P00352; 220,000 compounds, 7.3% hits; Potency, µM (highest dose often 75.3 µM), most hits filed as inhibitors; Purified ALDH1A1, NADH fluorescence, propionaldehyde substrate
HPGD block = HPGD (human) dehydrogenase inhibition. 150,000 compounds, 4.3% hits. Potency, µM, actives largely listed as inhibitors. AID 894. P15428. purified HPGD, NADH fluorescence kinetic, PGE2 substrate
Target sequence (P15428 whole entry, looked up): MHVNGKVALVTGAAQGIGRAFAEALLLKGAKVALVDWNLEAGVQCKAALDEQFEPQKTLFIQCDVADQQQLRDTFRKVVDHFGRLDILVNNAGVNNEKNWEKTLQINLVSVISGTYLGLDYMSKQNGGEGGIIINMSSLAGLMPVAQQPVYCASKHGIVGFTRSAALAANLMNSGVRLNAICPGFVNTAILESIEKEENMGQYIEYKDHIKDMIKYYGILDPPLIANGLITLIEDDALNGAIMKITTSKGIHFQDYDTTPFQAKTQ
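NADH formation kinetics: reaction with 30 uM PGE2 and 1 mM NAD+ (final), 20 nM enzyme, Tris-HCl pH 8 with Tween 20, after 15 min compound preincubation at room temperature. Fluorescence change, last versus first of five reads.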
Each line names hits and unclear results; the compound was inactive in the other large screens. Only some compounds are listed: those with a hit (about 11% of all), similar ones and a draw of the others. Unless noted, the call rests on the fitted dose curve; in most records, active means well fitted inhibition curve with a large enough effect (not every such curve was filed as active); inconclusive means small, poorly fitted or top-dose-only effect, or another doubt; inactive means no such curve, though single readings can be large or run the other way.

COCCNC(=O)CCC(=O)NNc1nc2ccccc2c2nc(-c3ccccc3)nn12	none (no result: PNC inhibitor, HPGD block)
COc1ccc(CN2C(=O)c3ccccc3C2C(=O)NC2CCCC(C)C2C)c(OC)c1 (configuration not stated)	none (no result: PNC inhibitor, HPGD block)
CO/N=C(\C)CCN1CCc2nc(-c3ccccc3)c(-c3ccccc3)cc2C1	none (no result: PNC inhibitor, HPGD block)
Cc1cc(/C=C(\C#N)C(=O)Nc2ccc(F)cc2)c(C)n1-c1ccc(N2CCOCC2)c([N+](=O)[O-])c1	ALDH1A1 block 16µM
COc1ccc(S(=O)(=O)Oc2cccc(/C=N/N=C3/NC(=O)C(CC(=O)O)S3)c2)cc1 (configuration not stated)	ALDH1A1 block 8.9µM (no result: PNC inhibitor, HPGD block)
NNC(=O)c1ccc(-c2cccc([N+](=O)[O-])c2)o1	ALDH1A1 block 7.1µM (no result: PNC inhibitor, HPGD block)
O=C(CCSCc1ccc(Cl)cc1)NCc1cccnc1	none (no result: PNC inhibitor, HPGD block)
CC(OC(=O)c1cn(-c2ccccc2)nc1-c1cccnc1)C(N)=O (configuration not stated)	none (no result: PNC inhibitor, HPGD block)
CC(C)C(=O)NC(=S)Nc1ccc(CN2CCOCC2)cc1	none (no result: PNC inhibitor, HPGD block)
COc1ccc(S(=O)(=O)N2CCOCC2)cc1NC(=O)c1ccccc1-c1ccc(C(F)(F)F)cc1	HPGD block inconclusive
O=C(c1ccc(CNc2c(N3CCCC3)c(=O)c2=O)cc1)N1CCN(C2CCCCC2)CC1	none
CCOC(=O)c1nn(-c2ccc(Cl)cc2)c2nnc(Cc3ccccc3)c(=O)n12	none
Cc1cccc(-n2c(-c3ccncc3)n[nH]c2=S)c1	ALDH1A1 block inconclusive
COc1ccc(-c2cc(C(=O)Nc3cc(C)nn3-c3ccccc3)no2)cc1	none
O=C(/N=C1\NC(=O)C(F)(C(F)(F)F)S1)NC1CCCCC1 (configuration not stated)	ALDH1A1 block 7.1µM, HPGD block 7.9µM
Cc1ccccc1-c1nc(S(=O)(=O)c2ccc(Br)cc2)c(NCc2cccnc2)o1	ALDH1A1 block inconclusive
Cc1ccc(-c2nn(CC(=O)NCCN3CCOCC3)c(=O)c3ccccc23)cc1	none
[O-]/[N+](=C\c1cccc(Br)c1)c1ccccc1	ALDH1A1 block 0.32µM (no result: PNC inhibitor, HPGD block)
O=C(C[n+]1cccc(CO)c1)Nc1nc2ccccc2s1	none (no result: PNC inhibitor, HPGD block)
CCCCC(=O)N/N=C/c1ccc(N2CCOCC2)c([N+](=O)[O-])c1	ALDH1A1 block 11µM
COc1ccc(CNC(=O)C(c2ccncc2)N(C(=O)Cc2cccs2)c2ccccc2C)cc1 (configuration not stated)	PNC inhibitor inconclusive, ALDH1A1 block inconclusive
Cc1ccc(Nc2nnc(SCC(=O)Nc3ccccc3[N+](=O)[O-])s2)cc1	PNC inhibitor -119
CCn1c(CNc2ccc(Cl)cc2)nnc1SCc1ccc(Cl)cc1	PNC inhibitor inconclusive, ALDH1A1 block inconclusive
O=Cc1ccc(OC2OCCOC2Oc2ccc(C=O)cc2)cc1 (configuration not stated)	ALDH1A1 block inconclusive
NC(=O)C1CCN(C(=O)COc2ccc(S(=O)(=O)NCc3ccccc3)cc2Cl)CC1	none
CCOc1ccc(-n2c(N)c(C(=O)NCc3ccco3)sc2=S)cc1	PNC inhibitor -86, ALDH1A1 block 22µM, HPGD block 32µM
CCOc1ccc(CCN2C(=O)C3C4C=CC(C4)C3C2=O)cc1OCC (configuration not stated)	PNC inhibitor inconclusive, ALDH1A1 block 3.55µM
O=C(CSc1cccc[n+]1[O-])Nc1cccc(Oc2ccccc2)c1	none (no result: PNC inhibitor, HPGD block)
N#C/C(=C\c1cc([N+](=O)[O-])c(N2CCOCC2)cc1N1CCOCC1)c1nc2ccccc2[nH]1	HPGD block 14µM
CCOC(=O)c1c(NC(=S)Nc2ccc(F)cc2)sc2c1CCC2	none
CC(=O)c1c(C)[nH]c(C2=NNC(=NC(C)(C)C)SC2)c1C	ALDH1A1 block 11µM (no result: PNC inhibitor, HPGD block)
O=C1CC(c2ccc(Cl)cc2)CC(O)=C1C=NCc1ccc(Cl)c(Cl)c1 (configuration not stated)	ALDH1A1 block inconclusive
Cn1c(=O)c(-c2cc(=O)[nH][nH]2)c(O)c2ccccc21	none (no result: PNC inhibitor, HPGD block)
N#C/C(=C\c1cn(CCOc2ccccc2F)c2ccccc12)C(=O)NCc1cccs1	PNC inhibitor inconclusive
CN1CCN(C2=C(Cl)C(=O)N(c3ccc(Cl)c(Cl)c3)C2=O)CC1	ALDH1A1 block 25µM
Cc1nn(CCO)c2nc(-c3cccs3)cc(C(F)(F)F)c12	ALDH1A1 block inconclusive, HPGD block inconclusive
COc1cc(NC(=S)N2CCCC(CO)C2)c(OC)cc1Cl (configuration not stated)	HPGD block inconclusive
O=C(CCS(=O)(=O)c1ccc(Br)cc1)NC1CCCC1	none
NC[C@@H]1O[C@H](O[C@H]2[C@H](O)[C@@H](O[C@H]3[C@H](O)[C@H](N)C[C@H](N)[C@H]3O[C@@H]3O[C@H](CO)[C@@H](O)[C@H](O)[C@@H]3N)O[C@H]2CO)[C@@H](N)[C@H](O)[C@@H]1O	none (no result: PNC inhibitor)
Cc1c(N(C(=O)CNC(=O)c2ccccc2)C2(C(=O)NC3CCCCC3)CCCCC2)c(=O)n(-c2ccccc2)n1C	none (no result: PNC inhibitor, HPGD block)
CCOC(=O)Cn1nc(Cc2ccccc2)c2ccccc2c1=O	PNC inhibitor inconclusive
